Results published in PubChem BioAssay AID1159580 (chemical genetic matrix, 2015).
Values joined by “and” are separate entries in the source; they are usually repeats but may differ in a detail not shown here. Equal values may be shown once. The whole screen tested about 5,500 compounds, of which about 2,000 (36%) were called active. About 18% were inconclusive and are not listed. Cut-off read from the data, not from the text of the source: active = normalized growth mostly below about 0.91 (no sharp cut-off); inconclusive = no clear call, values can overlap the other calls; inactive = mostly above about 0.92. This is one part of the list.

Assay: chemical genetic growth profiling, strain panel (AID 1159580);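 note: tested at 20 µM; growth read once vehicle control cultures reached saturation at 30 °C; 1 = growth at the plate median or of vehicle wells; lower values mean less growth of the strain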
Conditions: S. cerevisiae deletion strains, growth OD
[1] = locus YAR019C, strain CDC15, stronger effect = lower value
[2] = locus YBL105C, strain PKC1, stronger effect = lower value
[3] = locus YBR135W, strain CKS1, stronger effect = lower value
[4] = locus YBR136W, strain MEC1, stronger effect = lower value
[5] = locus YBR160W, strain CDC28, stronger effect = lower value
[6] = locus YDL017W, strain CDC7, stronger effect = lower value
[7] = locus YDL028C, strain MPS1, stronger effect = lower value
[8] = locus YDL101C, strain DUN1, stronger effect = lower value
[9] = locus YDL108W, strain KIN28, stronger effect = lower value
[10] = locus YDL132W, strain cdc53, stronger effect = lower value
[11] = locus YDL214C, strain PRR2, stronger effect = lower value
[12] = locus YDR052C, strain DBF4, stronger effect = lower value
[13] = locus YDR054C, strain cdc34, stronger effect = lower value
[14] = locus YDR226W, strain ADK1, stronger effect = lower value
[15] = locus YDR477W, strain SNF1, stronger effect = lower value
[16] = locus YER123W, strain YCK3, stronger effect = lower value
[17] = locus YER133W, strain GLC7, stronger effect = lower value
[18] = locus YFL009W, strain cdc4, stronger effect = lower value
[19] = locus YFL029C, strain CAK1, stronger effect = lower value
[20] = locus YFR003C, strain YPI1, stronger effect = lower value
[21] = locus YFR019W, strain FAB1, stronger effect = lower value
[22] = locus YFR028C, strain CDC14, stronger effect = lower value
[23] = locus YGR040W, strain KSS1, stronger effect = lower value
[24] = locus YGR052W, strain FMP48, stronger effect = lower value
[25] = locus YGR092W, strain DBF2, stronger effect = lower value
[26] = locus YHR030C, strain SLT2, stronger effect = lower value
[27] = locus YHR079C, strain IRE1, stronger effect = lower value
[28] = locus YHR082C, strain KSP1, stronger effect = lower value
[29] = locus YHR205W, strain SCH9, stronger effect = lower value
[30] = locus YIL147C, strain SLN1, stronger effect = lower value
[31] = locus YJL095W, strain BCK1, stronger effect = lower value
[32] = locus YJL128C, strain PBS2, stronger effect = lower value
[33] = locus YJL157C, strain FAR1, stronger effect = lower value
[34] = locus YJR016C, strain ILV3, stronger effect = lower value
[35] = locus YJR066W, strain TOR1 (second series), stronger effect = lower value
[36] = locus YJR066W, strain TOR1, stronger effect = lower value
[37] = locus YKL048C, strain ELM1, stronger effect = lower value
[38] = locus YKL067W, strain YNK1, stronger effect = lower value
[39] = locus YKL101W, strain HSL1, stronger effect = lower value
[40] = locus YKL193C, strain SDS22, stronger effect = lower value
[41] = locus YKL203C, strain TOR2, stronger effect = lower value
[42] = locus YLR113W, strain HOG1, stronger effect = lower value
[43] = locus YLR133W, strain CKI1, stronger effect = lower value
[44] = locus YLR403W, strain SFP1, stronger effect = lower value
[45] = locus YML070W, strain DAK1, stronger effect = lower value
[46] = locus YMR001C, strain CDC5, stronger effect = lower value
[47] = locus YMR205C, strain PFK2 (second series), stronger effect = lower value
[48] = locus YMR277W, strain FCP1, stronger effect = lower value
[49] = locus YNL006W, strain LST8, stronger effect = lower value
[50] = locus YNL020C, strain ARK1, stronger effect = lower value
[51] = locus YNL161W, strain CBK1, stronger effect = lower value
[52] = locus YNL183C, strain NPR1, stronger effect = lower value
[53] = locus YNL207W, strain RIO2, stronger effect = lower value
[54] = locus YNL222W, strain SSU72, stronger effect = lower value
[55] = locus YNL307C, strain MCK1 (second series), stronger effect = lower value
[56] = locus YOL078W, strain AVO1, stronger effect = lower value
[57] = locus YOL136C, strain PFK27, stronger effect = lower value
[58] = locus YOR061W, strain CKA2, stronger effect = lower value
[59] = locus YOR119C, strain RIO1, stronger effect = lower value
[60] = locus YOR231W, strain MKK1, stronger effect = lower value
[61] = locus YOR329C, strain SCD5, stronger effect = lower value
[62] = locus YPL031C, strain PHO85, stronger effect = lower value
[63] = locus YPL153C, strain RAD53, stronger effect = lower value
[64] = locus YPL209C, strain IPL1, stronger effect = lower value
[65] = locus YPL256C, strain CLN2, stronger effect = lower value
[66] = locus YPR025C, strain CCL1, stronger effect = lower value
[67] = locus YPR106W, strain ISR1, stronger effect = lower value
[68] = locus YPR111W, strain DBF20, stronger effect = lower value
[69] = strain NNK1, stronger effect = lower value
[70] = strain TSCII, stronger effect = lower value

Measured: normalized growth

COc1cc(CC/C(C)=N/O)ccc1OCc1ccc(Cl)cc1Cl
inactive: [1] 0.977 | [2] 0.972 | [3] 0.978 | [4] 0.977 | [5] 0.981 | locus YBR229C, strain ROT2, stronger effect = lower value 0.934 | locus YCL061C, strain MRC1, stronger effect = lower value 0.931 | [6] 0.979 | [7] 0.978 | [8] 0.992 and 0.922 | [9] 0.978 | [10] 0.982 | locus YDL134C, strain PPH21, stronger effect = lower value 0.925 | [11] 0.944 | [12] 0.989 | [13] 0.998 | locus YDR150W, strain NUM1, stronger effect = lower value 0.911 | [14] 1 | [15] 0.952 | locus YEL061C, strain CIN8, stronger effect = lower value 0.929 | [16] 0.939 | [17] 0.937 | [18] 0.968 | [19] 0.98 | [20] 0.976 | [21] 0.953 | [22] 0.984 | [23] 0.948 | [24] 0.973 | [25] 0.952 | [27] 0.885 | [28] 1.02 | locus YHR087W, strain rtc3, stronger effect = lower value 0.935 | [29] 0.939 | [30] 0.982 | [31] 0.938 | [32] 0.932 | [33] 0.918 | [34] 0.978 | [35] 0.913 | [36] 1.01 | [37] 0.986 | [38] 0.942 | [39] 0.949 | [40] 0.979 | [41] 0.972 | locus YLR058C, strain SHM2 (second series), stronger effect = lower value 0.976 | [42] 0.881 | [43] 0.944 | [44] 0.942 | [45] 0.936 | [46] 0.971 | [47] 0.965 | locus YMR219W, strain ESC1, stronger effect = lower value 0.998 | locus YMR263W, strain SAP30, stronger effect = lower value 0.912 | [48] 0.979 | [49] 0.974 | [50] 0.935 | locus YNL153C, strain GIM3, stronger effect = lower value 0.94 | [51] 0.976 | [52] 0.978 | [53] 0.979 | [54] 0.98 | [55] 0.932 | locus YNL322C, strain KRE1, stronger effect = lower value 0.98 | [56] 0.983 | [57] 0.921 | [58] 0.966 | [59] 1.02 | [60] 0.929 | [61] 0.976 | [62] 0.94 | [63] 0.95 | [64] 0.976 | [66] 0.979 | [67] 0.976 | [68] 0.993 | [69] 0.976 | [70] 0.973
active: locus YAL013W, strain DEP1, stronger effect = lower value 0.908 | locus YGR078C, strain PAC10, stronger effect = lower value 0.92 | [26] 0.242 and 0.801 | locus YJR043C, strain POL32, stronger effect = lower value 0.91 | locus YJR075W, strain HOC1, stronger effect = lower value 0.879 | locus YKL190W, strain CNB1, stronger effect = lower value 0.762 | locus YLR039C, strain RIC1, stronger effect = lower value 0.694 | locus YLR085C, strain ARP6, stronger effect = lower value 0.307 | locus YLR262C, strain YPT6, stronger effect = lower value 0.803 | locus YML094W, strain GIM5, stronger effect = lower value 0.865 | locus YNL298W, strain CLA4 (second series), stronger effect = lower value 0.784 | locus YNR030W, strain Alg12, stronger effect = lower value 0.803 | locus YOL006C, strain TOP1, stronger effect = lower value 0.579 | locus YPL055C, strain LGE1, stronger effect = lower value 0.727 | locus YPL241C, strain CIN2, stronger effect = lower value 0.822 | [65] 0.863 | locus YPR135W, strain CTF4, stronger effect = lower value 0.388

COc1cc(CC/C(C)=N\O)ccc1OCc1ccc(Cl)c(Cl)c1
active: [26] 0.831 | [42] 0.816
inactive: [1] 0.973 | [2] 0.964 | [3] 0.97 | [4] 0.96 | [5] 0.975 | [6] 0.963 | [7] 0.959 | [8] 0.975 | [9] 0.947 | [10] 0.983 | [11] 0.818 | [12] 0.971 | [13] 0.968 | [14] 0.973 | [15] 0.868 | [16] 0.767 | [17] 0.864 | [18] 0.968 | [19] 0.968 | [20] 0.968 | [21] 0.808 | [22] 0.983 | [23] 0.862 | [24] 0.881 | [25] 0.824 | [27] 0.871 | [28] 0.883 | [29] 0.869 | [30] 0.962 | [31] 0.849 | [32] 0.916 | [33] 0.823 | [34] 0.969 | [35] 0.786 | [36] 0.867 | [37] 0.934 | [38] 0.865 | [39] 0.852 | [40] 0.968 | [41] 0.932 | [43] 0.875 | [44] 0.865 | [45] 0.82 | [46] 0.967 | [47] 0.877 | [48] 0.968 | [49] 0.975 | [50] 0.851 | [51] 0.973 | [52] 0.885 | [53] 0.965 | [54] 0.969 | [55] 0.845 | [56] 0.978 | [57] 0.84 | [58] 0.818 | [59] 0.931 | [60] 0.842 | [61] 0.972 | [62] 0.858 | [63] 0.833 | locus YPL204W, strain HRR25, stronger effect = lower value 0.873 | [64] 0.968 | [65] 0.893 | [66] 0.98 | [67] 0.968 | [68] 0.962 | [69] 0.953 | [70] 0.97
